Each sequence was assayed on LXRa homodimer (NR concentration 270 nM) (assay: PBM binding z-score (relative to random genomic background probes); higher = stronger binding; sequences stand for … in GC…GCGATTGACAGCGTAGAATGAAGG).
Method in brief: (§1)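 Binding z-scores take random background probes as their reference. They come from custom Agilent 4×180K protein-binding microarrays incubated 1 h with ligand-free nuclear receptor dimers, with antibodies against each partner (one per run) detecting binding. Scanned fluorescence was regression-normalized.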

Compared with AGTCAAAGTTCATCTAGGTAACGTATGATATGCT, CAAACTAGGTGAAGAGGTCAAAGTCCGCTTCCCG is lower in PBM binding z-score: 5.49 for the first, 4.29 for the second.

Going from CCTATTTGGTCAAGGTCACACACGCTATAGGTAC to AGAATGAGGTTGTACGTAGATCAGGGAAGAAAGT, the PBM binding z-score falls from 2.64 to 0.00374.

Compared with GTACCAAGGTGAATAGGTCGTTAATGAGTAGGCG, CCTAGCAGGCCAATCTGGGTCACACAAGGCTTGA is lower in PBM binding z-score: -0.0766 for the first, -0.247 for the second.

Compared with AACTCTAGGTAAAAGTTCAGTGAATCCCGAGGAT, TTACCAAGGTGAAGGTCGTTGTTCCCTCTGTAGA is lower in PBM binding z-score: 1.21 for the first, 0.195 for the second.

Going from CCGACTGGTGCAGAAAGGTTACCATACCATCCGG to TCTATTAGTTGATGGGCAACCGACGAGTCCGTTT, the PBM binding z-score rises from -0.181 to -0.0154.

First: GCTTACGGGTCAAAGGTTATTGCATGAATAGAAT
Second: TCTTGTAGATCAAAGGTTAAGAACGCCGAAGCCT
The PBM binding z-score of the first is higher: 1.09 for the first, 0.21 for the second.

First: TCAGACAGGTGAAGGTAACTCATGTACGCAGTCG
Second: GCTATTAGTAGAAAGGGCAACCGAATGATTCTCG
The PBM binding z-score of the first is lower: -0.116 for the first, -0.00158 for the second.

First: CCAGACAGGTGAAAGGTAAGTCAGTCTGGTACGC
Second: ACTCGGAGGACAAAGGTCAGAGATACGCCAGTGA
The PBM binding z-score of the first is lower: -0.142 for the first, 1.83 for the second.

Going from AGAATGAGGTTACCAAAGATCAGGGCAACGCTTG to CCGACTGGGGCAAAGGTTAGCATACTCAGTACGA, the PBM binding z-score falls from -0.189 to -0.315.

Going from ATCTCTAAGTAAAGATAGTTCAGTGAATGCAAAT to GCTATTAGTTGAAAGGGCTACCGAATGATTCTCG, the PBM binding z-score falls from 0.571 to -0.117.

Compared with TCTTGTCGATCAATAGAGGTTAAGAAAGTGCGCT, ATCTCTTGGTAAAAGTTCAGTGAATCCCGAGGAT is higher in PBM binding z-score: 0.541 for the first, 1.42 for the second.

First: CTAACTAGGTCAAGGACAGTGAATCTCCGCACGC
Second: AGAATGAGGTTATTAAAATCAGGGAATTGCGGTC
The PBM binding z-score of the first is higher: 0.51 for the first, 0.0738 for the second.

First: ACAAGCAGGCCAAGGGTCACTCAAGATTAGTCCG
Second: GATACAGGGTCAAGGCCCGAGTACGCGTATTGAT
The PBM binding z-score of the first is higher: 0.0513 for the first, -0.361 for the second.

Going from ACTATTAGTTGACTTAGTGCAACCGATACGACGC to CCGAGTAGGTTATGGGGCAGTCAGGCAACGGTGA, the PBM binding z-score falls from -0.0872 to -0.0975.

Compared with CCTACTGGGCCATTCAGAGGCCATTGATCATATG, ATCTCTGGGTAAGACTCAGTTCAGTGAAGAACGC is higher in PBM binding z-score: -0.0422 for the first, 0.369 for the second.

Going from TCGAGTTGGTCACGGAGGTCACACACGACGGGTA to TTACCAAGGTGAACGTCGTTGATCCCTCTGTAGA, the PBM binding z-score falls from 1.8 to -0.455.

Compared with TCATATAGGTAAAGGTGAAAGTCGAACGATATGA, CTACTAAGGTGAACAAGGTCGTTGATTACTATTC is higher in PBM binding z-score: -0.00869 for the first, 0.193 for the second.

Going from ATCTCTAGGCAAAAGTTCAGTGAATCCCGAGGAT to CAAACTAGGTCAAGGTAAAAGTCGGTTTGTGCCA, the PBM binding z-score falls from 0.751 to 0.259.

Compared with CAAACTAGGTCAGGGTCAAAGTCGGTTTGTGCCA, ATATGTAGGTTACAACCGGGTCATTCAGGCTATG is higher in PBM binding z-score: 1.32 for the first, 1.33 for the second.

Going from AGTCAATGTTCAGGACGAGGTAACGTAAAGCACG to ATATGTAGGTTAAGGGTCATCCAGGTTGGTTCGC, the PBM binding z-score rises from -0.0733 to 2.83.

The sequences below were run on LXRb:RXRa (NR concentration 270 nM, RXRa partner concentration 90 nM) in the same assay as above.
Method in brief: as §1

First: AGTCAAAGTTCATCTAGGTAACGTATGATATGCT
Second: CAAACTAGGTGAAGAGGTCAAAGTCCGCTTCCCG
The PBM binding z-score of the first is lower: 3.77 for the first, 4.34 for the second.

Compared with CCTATTTGGTCAAGGTCACACACGCTATAGGTAC, AGAATGAGGTTGTACGTAGATCAGGGAAGAAAGT is lower in PBM binding z-score: 4.09 for the first, 0.364 for the second.

First: GTACCAAGGTGAATAGGTCGTTAATGAGTAGGCG
Second: CCTAGCAGGCCAATCTGGGTCACACAAGGCTTGA
The PBM binding z-score of the first is lower: 0.302 for the first, 1.21 for the second.

First: AACTCTAGGTAAAAGTTCAGTGAATCCCGAGGAT
Second: TTACCAAGGTGAAGGTCGTTGTTCCCTCTGTAGA
The PBM binding z-score of the first is lower: 0.973 for the first, 1.41 for the second.

First: CCGACTGGTGCAGAAAGGTTACCATACCATCCGG
Second: TCTATTAGTTGATGGGCAACCGACGAGTCCGTTT
The PBM binding z-score of the first is higher: 0.491 for the first, 0.186 for the second.

Compared with GCTTACGGGTCAAAGGTTATTGCATGAATAGAAT, TCTTGTAGATCAAAGGTTAAGAACGCCGAAGCCT is lower in PBM binding z-score: 5.81 for the first, 2.16 for the second.

Going from TCAGACAGGTGAAGGTAACTCATGTACGCAGTCG to GCTATTAGTAGAAAGGGCAACCGAATGATTCTCG, the PBM binding z-score falls from 0.964 to 0.187.

Compared with CCAGACAGGTGAAAGGTAAGTCAGTCTGGTACGC, ACTCGGAGGACAAAGGTCAGAGATACGCCAGTGA is higher in PBM binding z-score: 0.505 for the first, 3.54 for the second.

First: AGAATGAGGTTACCAAAGATCAGGGCAACGCTTG
Second: CCGACTGGGGCAAAGGTTAGCATACTCAGTACGA
The PBM binding z-score of the first is higher: 3.11 for the first, 1.27 for the second.

First: ATCTCTAAGTAAAGATAGTTCAGTGAATGCAAAT
Second: GCTATTAGTTGAAAGGGCTACCGAATGATTCTCG
The PBM binding z-score of the first is higher: 0.658 for the first, -0.32 for the second.

Compared with TCTTGTCGATCAATAGAGGTTAAGAAAGTGCGCT, ATCTCTTGGTAAAAGTTCAGTGAATCCCGAGGAT is lower in PBM binding z-score: 1.92 for the first, 0.868 for the second.

Compared with CTAACTAGGTCAAGGACAGTGAATCTCCGCACGC, AGAATGAGGTTATTAAAATCAGGGAATTGCGGTC is lower in PBM binding z-score: 1.58 for the first, 1.21 for the second.

Compared with ACAAGCAGGCCAAGGGTCACTCAAGATTAGTCCG, GATACAGGGTCAAGGCCCGAGTACGCGTATTGAT is higher in PBM binding z-score: 2.56 for the first, 3.39 for the second.

Going from ACTATTAGTTGACTTAGTGCAACCGATACGACGC to CCGAGTAGGTTATGGGGCAGTCAGGCAACGGTGA, the PBM binding z-score rises from -0.107 to 0.378.

Going from CCTACTGGGCCATTCAGAGGCCATTGATCATATG to ATCTCTGGGTAAGACTCAGTTCAGTGAAGAACGC, the PBM binding z-score rises from -0.326 to 0.319.

First: TCGAGTTGGTCACGGAGGTCACACACGACGGGTA
Second: TTACCAAGGTGAACGTCGTTGATCCCTCTGTAGA
The PBM binding z-score of the first is higher: 3.05 for the first, 1.01 for the second.

First: TCATATAGGTAAAGGTGAAAGTCGAACGATATGA
Second: CTACTAAGGTGAACAAGGTCGTTGATTACTATTC
The PBM binding z-score of the first is lower: 1.05 for the first, 2.02 for the second.

Going from ATCTCTAGGCAAAAGTTCAGTGAATCCCGAGGAT to CAAACTAGGTCAAGGTAAAAGTCGGTTTGTGCCA, the PBM binding z-score rises from 0.584 to 1.97.

Compared with CAAACTAGGTCAGGGTCAAAGTCGGTTTGTGCCA, ATATGTAGGTTACAACCGGGTCATTCAGGCTATG is lower in PBM binding z-score: 4.16 for the first, 2.93 for the second.

Compared with AGTCAATGTTCAGGACGAGGTAACGTAAAGCACG, ATATGTAGGTTAAGGGTCATCCAGGTTGGTTCGC is higher in PBM binding z-score: -0.154 for the first, 4.66 for the second.

— the supplement of paper PMC6555819
